High-throughput results: PubChem, National Center for Advancing Translational Sciences (NCATS)
The full list was thinned out, with hits kept by preference.
Methyltransferases: Primary Screen for Target Class Profiling of Small Molecule Inhibitors of Methyltransferases; calls only at 40 µM; purified enzyme, MTase-Glo SAH luminescence; active compounds read low; 25,000 compounds, 3.9% hits; call rule not given here
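Each enzyme was reacted with SAM and its substrate, with compounds tested once at 40 uM; SAH formed was read by MTase-Glo luminescence.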
* = called active by the depositor; i = inactive; + = active, no number; ! = not confirmed by another sample. On the % scale 0 is the no-effect control and ±100 the full control effect.

SMILES	Methyltransferases
C[C@H]1[C@@H]2[C@@H](O)C([C@H](C)C(=O)N3CCCC3)CC[C@@]2(C)CC[C@@H]1NC(=O)Nc1cccc(F)c1 (stereo partly drawn)	i
Cn1c(=O)c2ccc(C(=O)NC3CCCCC3)cc2n2c(SCC(=O)Nc3ccc(F)cc3)nnc12	i
Cc1c[nH]c2nccc(Oc3c(F)cc(Nc4cc(Cl)nc(N)n4)cc3F)c12	+
COc1ccc(C(=O)N(Cc2ccccc2)S(=O)(=O)c2ccc3c(c2)n(C)c(=O)n3C)cc1	i
CC(C)CCn1c(=O)c2ccccc2n2c(CCC(=O)NCc3ccc(Cl)cc3)nnc12	i
O=[N+]([O-])c1cccc2c(Br)[nH]nc12	+
Clc1ccc(C(c2ccc(Cl)cc2)n2cc[n+](CC(OCc3ccc(Cl)cc3Cl)c3ccc(Cl)cc3Cl)c2)cc1 (stereo not drawn)	+
C=Cc1ccc(Cn2nc3n(Cc4ccc(C)cc4)c(=O)c4ccc(C(=O)NC(C)C)cc4n3c2=O)cc1	i
C[C@@H]1O[C@@H](OC[C@H]2O[C@@H](OCc3ccccc3)[C@H](O)[C@@H](O)[C@@H]2O)[C@H](O)[C@H](O)[C@H]1O	+
CCOc1cc(OCC)c2c(-c3ccccc3)cc(=O)oc2c1	+
CC(C)(C)NC(=O)Nc1cccc(Nc2ncc(F)c(NC(C)(C)CO)n2)c1	i
O=C(CCc1nnn2c1CN(Cc1cn[nH]c1-c1ccc(F)cc1)CC2)N1CCCC1	i
CN1C(=O)c2cc(C(=O)NCc3ccc(Cl)cc3)nn2CC1(C)C(=O)NC1CCCC1 (stereo not drawn)	i
COc1ccc(CCNC(=O)CCc2nnc3n(CCc4ccccc4)c(=O)c4ccccc4n23)cc1OC	i
CCOC(=O)c1cc2n(n1)CC(C)(C(=O)NCc1ccccc1)N(Cc1ccccc1OCC)C2=O (stereo not drawn)	i
CCC1c2ccc(C)n2CCN1C(=O)Nc1ccc(F)cc1F (stereo not drawn)	i
O=C(NCC1CCC(=O)N(Cc2ccccc2)CC1)C1CCCCC1 (stereo not drawn)	i
CC1CC(C)CN(CCCN2C(=O)c3nc4ccccc4n3CC2(C)C(=O)NC2CCCCCC2)C1 (stereo not drawn)	i
CC1(O)CCC2C(C3C1CCC3(C)O)C2(C)C (stereo not drawn)	i
Cn1c(=O)n(C)c2cc(S(=O)(=O)Nc3ccc(Cl)cc3)ccc21	i
O=C(NC1C[C@H]2CC[C@@H](C1)N2S(=O)(=O)c1cccs1)c1ccncc1 (stereo partly drawn)	i
CC(C)OCCCNC(=O)C1c2c(n(C)c3ccccc23)SCC(=O)N1c1ccccc1F (stereo not drawn)	i
C=C1C(=O)O[C@@H]2CC(C)=C([C@@H](C)CCCO)[C@@H](OC(=O)C(C)C)[C@H]12	+
O=C(c1ccoc1)N1CC[C@@H](c2ccc3ccccc3c2)[C@H](O)C1	i
CC1=CCC[C@@H]2[C@](CCc3ccoc3)(C(=O)O)[C@H](C)CC[C@@]12C	i
SMILES	Methyltransferases
COC(=O)c1cc2n(n1)CC(C)(C(=O)NC1CCCC1)N(c1ccc(F)cc1C)C2=O (stereo not drawn)	i
COc1ccccc1CCN1C(=O)c2cc3ccccc3n2CC1(C)C(=O)NCCC(C)C (stereo not drawn)	i
CCOC(=O)c1cccc(NS(=O)(=O)c2ccc3[nH]c(=O)[nH]c3c2)c1	i
C=CC1C(O[C@@H]2O[C@H](CO)[C@@H](O)[C@H](O)[C@H]2O)OC=C(C(=O)OC)C1Cc1nccc2c1[nH]c1ccccc12 (stereo partly drawn)	i
CCC1c2ccc(C)n2CCN1C(=O)Nc1cccc(Cl)c1C (stereo not drawn)	i
O=C(CCc1nnc2n(Cc3ccc(F)cc3)c(=O)c3ccccc3n12)N1CCN(C2CCCCC2)CC1	i
CC(=O)OC1CC(=O)C2(C)C3CC4=C(OC(C)CC4=O)OC3(C)CCC2C1(C)C (stereo not drawn)	+
Cc1c(Cl)cccc1N1C(=O)c2cc(-c3cccs3)nn2CC1(C)C(=O)NC1CCCCC1 (stereo not drawn)	i
CC(C)OCCCN1C(=O)c2cc3ccccc3n2CC1(C)C(=O)NC1CCCCCC1 (stereo not drawn)	i
Cc1ccc(N2C(=O)c3cc4occc4n3CC2(C)C(=O)NC2CCCCCCC2)c(C)c1 (stereo not drawn)	i
CCOc1ccc(Nc2nc3c(S(=O)(=O)c4ccccc4)nnn3c3ccccc23)cc1	i
CCc1cccc(NC(=O)Cn2c(=O)oc3cc(S(=O)(=O)N4CC(C)CC(C)C4)ccc32)c1 (stereo not drawn)	i
Cc1ccc(Cn2c(=O)c3ccccc3n3c(CCC(=O)NCCCN4CCOCC4)nnc23)cc1	i
CCCn1c(=O)c2ccccc2n2c(=O)n(Cc3ccc(F)cc3Cl)nc12	i
CCc1ccc(N2C(=O)c3cc(C(C)(C)C)nn3CC2(C)C(=O)NC2CCCCC2)cc1 (stereo not drawn)	i
COC(=O)c1ncn2c1C(=O)N(Cc1ccccc1Cl)C(C)(C(=O)NCc1ccccc1OC)C2 (stereo not drawn)	i
CC(C)NS(=O)(=O)c1ccc2c(c1)nc(-c1cc(C(C)(C)C)[nH]n1)n2C(C)C	i
NC(=O)CO[C@@H]1CO[C@H]2[C@@H]1OC[C@@H]2NC(=O)NCc1ccccc1	i
Nc1ncnc2c1ncn2[C@H]1O[C@@H](C(=O)N2CCN(CC(=O)Nc3cccc4c3CNC4=O)CC2)[C@H](O)[C@@H]1O	+
CC(=O)OC/C=C(\C)C(CC1C(C)=C(OC(C)=O)C(=O)C2C(C)(C)C(O)CCC12C)OC(C)=O (stereo not drawn)	+
CCn1c(-c2nonc2N)nc2c(C#CC(C)(C)O)ncc(OCC3CCCNC3)c21 (stereo not drawn)	+
CC(C)N(CCCNC(=O)Nc1ccc(C(C)(C)C)cc1)C[C@H]1O[C@@H](n2ccc3c(N)ncnc32)[C@H](O)[C@@H]1O	+!
COCCn1ncc(N2CCC(C(=O)NCCCN3CCC(N4CCCCC4)CC3)C2)cc1=O (stereo not drawn)	i
Cc1ccccc1NC(=O)Cn1nc2n(CCC(C)C)c(=O)c3ccc(C(=O)NC(C)C)cc3n2c1=O	i
CC(=O)O[C@@H](CO[C@@H]1O[C@H](CO)[C@H](O)[C@H](O)[C@H]1O)[C@]1(C)C=C2CC[C@@H]3C(C)(C)[C@@H](O)CC[C@@]3(C)[C@@H]2CC1	i
SMILES	Methyltransferases
O=C(NCCCCCCNC(=O)c1cccnc1)c1cccnc1	i
Cc1ccc(CNC(=O)Cn2nc3n(C(C)C)c(=O)c4ccc(C(=O)NC5CCCC5)cc4n3c2=O)cc1	i
CN(C)c1ccc(CN2C(=O)c3nc4ccccc4n3CC2(C)C(=O)NCc2ccccc2)cc1 (stereo not drawn)	i
CCC(C)NC(=O)c1ccc2c(=O)n(C)c3nnc(SCC(=O)Nc4cccc(Cl)c4)n3c2c1 (stereo not drawn)	i
CC(N)(Cc1ccc(O)c(O)c1)C(=O)O (stereo not drawn)	+
Cc1ccc(Cn2nc3n(CC(C)C)c(=O)c4ccc(C(=O)NC(C)C)cc4n3c2=O)cc1	i
O=C1CCC2(CNC(=O)c3cccnc3)CCCC=C2N1 (stereo not drawn)	i
CN(CC(=O)Nc1ccc(F)c(Cl)c1)S(=O)(=O)c1ccc2[nH]c3c(c2c1)CCCC3	i
